Assay outcomes from PubChem BioAssay.
HTR5A inv ctr = HTR5A inverse agonism, opioid heterodimer counter-screen; 0.083% of 340,000 active; HTR5A cell line, luminescence; inhibition, % at 9.3 µM; P47898; in the data active means inhibition mostly above about 23%, no sharp cut-off; inactive means mostly below about 18%;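 further: 0% = cells with DMSO and 100% = no-cell wells with DMSO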
Target sequence (P47898 whole entry, looked up): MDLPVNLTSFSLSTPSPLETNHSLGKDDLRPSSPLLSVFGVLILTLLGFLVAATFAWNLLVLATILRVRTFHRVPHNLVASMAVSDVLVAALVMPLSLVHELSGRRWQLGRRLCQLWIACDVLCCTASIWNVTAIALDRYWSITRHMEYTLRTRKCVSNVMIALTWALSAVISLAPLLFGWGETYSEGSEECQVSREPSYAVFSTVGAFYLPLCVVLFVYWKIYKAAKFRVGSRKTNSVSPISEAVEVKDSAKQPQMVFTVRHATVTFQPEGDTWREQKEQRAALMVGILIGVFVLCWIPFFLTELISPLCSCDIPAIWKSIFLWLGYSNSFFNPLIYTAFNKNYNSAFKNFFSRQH
OPRM1-OPRD1 ag = agonists of human mu-delta opioid receptor heterodimerization; cells, OPRM1-OPRD1 heterodimerization, luminescence; activation, % at 9.3 µM; P35372+P41143; 0.3% of 340,000 active; AID 504326; in the data active means activation above about 18%;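 further: 0% = vehicle-treated cells and 100% = reference agonist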
MOR-DOR inv ag = inverse agonist of human OPRM1-OPRD1 heterodimerization | P35372+P41143 | cell-based MOR-DOR heterodimer luminescence, inverse agonism | inhibition, % at 9.3 µM | 0.21% of 340,000 active | AID 504357; in the data active means inhibition above about 22%, passing the limit was not always enough;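 further: 0% = cells with DMSO and 100% = wells without cells with DMSO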
HTR5A ag = activates human HTR5A in OPRM1-OPRD1 agonist counter-screen; P47898; HTR5A agonist assay, luminescence, cell-based; activation, % at 9.3 µM; 0.61% of 340,000 active; AID 504692; in the data active means activation mostly above about 9.5%, no sharp cut-off; inactive means mostly below about 7.6%;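 further: 0% = cells with vehicle only and 100% = reference agonist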
MOR-DOR inv conf = confirmation of human OPRM1-OPRD1 heterodimerization inverse agonists | 20% of 580 active | shares compounds with MOR-DOR inv ag | AID 504900 | cells expressing OPRM1/OPRD1 heterodimer, luminescence | inhibition, % at 9.3 µM; in the data active means inhibition above about 32%;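 further: 0% = cells with DMSO and 100% = wells lacking cells with DMSO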
HTR5A inv ctr2 = inverse agonist of human HTR5A in OPRM1-OPRD1 counter-screen; shares compounds with MOR-DOR inv ag; HTR5A-expressing cells, luminescence, inverse agonism; inhibition, % at 9.3 µM; 580 tested, under 10 active; AID 504914; call rule not given here;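 further: 0% = cells with DMSO and 100% = no-cell wells with DMSO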
The depositor's hits bear a star; i = inactive; . = no result shown. Only some compounds are listed: those with a hit (about 1.1% of all), similar ones and a draw of the others.

SMILES	HTR5A inv ctr	OPRM1-OPRD1 ag	MOR-DOR inv ag	HTR5A ag	MOR-DOR inv conf	HTR5A inv ctr2
Cc1ccc2cc(C=O)c(N3CCOCC3)nc2c1C	10	-8	36*	-3	-74	-2
O=C(Nc1ccc(Cl)cc1)C(Cl)C(=O)c1ccccc1 (configuration not stated)	8	-7	37*	-3	-385	-3
CCn1c(Cl)c(C=O)s/c1=N\S(=O)(=O)c1ccccc1	6	-6	34*	-2	20	16
CCC(=O)OCCNc1cc(Sc2nc3ccccc3[nH]2)c2nonc2c1[N+](=O)[O-]	-9	-8	43*	-10	-10	-8
Cc1ccc2c(c1)/C(=N/N1C(=O)c3ccccc3C1=O)C(=O)N2	7	-5	28*	-2	5	14
Cc1c(Cl)cccc1NC(=O)CNC(=O)CCCc1nc2ccccc2c(=O)[nH]1	11	-3	16	-4	.	.
N#CCCn1nc2c(c1N)CCC2	5	0	1	-1	.	.
CC(C)(C)NC(=O)CN(Cc1cccs1)C(=O)CN1C(=O)C(=O)c2ccccc21	-16	-6	33*	6	24	14
CCOc1ccc(NC(=S)N2CCCN(Cc3cccc(Cl)c3)C2)cc1	-10	1	-6	3	.	.
NC(=O)C1CCCN(CC(=O)Nc2cc(S(=O)(=O)N3CCOCC3)ccc2N2CCCC2)C1 (configuration not stated)	5	-4	16	-2	.	.
O=S(=O)(Nc1cccc2cccnc12)c1ccccc1	9	-8	47*	-4	-33	12
ON1C(c2ccc(Cl)cc2Cl)N(O)[C@H]2CCCC[C@H]21 (some centres not stated)	7	-11	63*	-3	i	0
O=C1Nc2ccccc2C1=Nc1ccccc1-c1ccccc1	28	-14	62*	-7	-219	-20
O=C(CSc1ccc2c(c1)OCCO2)Nc1ccc(Cl)cn1	1	1	-5	0	.	.
CC(C)(C)c1cc(Cl)c(O)c(NC(=S)NC(=O)c2cccnc2)c1	12	-10	47*	-4	6	9
CC1(C)C(c2ccccc2)=NC(c2ccc(F)cc2)N1O (configuration not stated)	-5	-5	29*	4	-13	-57
BrC(/C=C\c1ccccc1)=N/Nc1nc(N2CCOCC2)nc(N2CCOCC2)n1	-12	-4	20	-2	.	.
O=C(NNc1cc(Br)c(O)c(Br)c1)c1ccccc1	12	-16	79*	-9	75*	22
O=C(CN1c2ccccc2Sc2ccccc21)N/N=C/c1ccc(Cl)cc1Cl	-15	0	3	4	.	.
COc1ccccc1NC(=O)CCNS(=O)(=O)c1ccc2c(c1)CCN2C(C)=O	-22	-2	10	-1	.	.
CCS(=O)(=O)N1CCC(C(=O)OCC(=O)c2ccc(Br)cc2)CC1	6	-7	35*	-3	1	-2
CCN(CC)CCCN(Cc1cc2cc3c(cc2[nH]c1=O)OCO3)C(=S)NCCCN(C)C	12	-1	4	3	.	.
CCCCCOc1ccc(C(=O)Nc2ccc(N3CCOCC3)cc2N2CCOCC2)cc1	10	-1	5	6	.	.
CCOc1ccc(N2C(=O)C3C4C=CC([C@H]5CC45)[C@@H]3C2=O)cc1 (some centres not stated)	14	-1	4	-4	.	.
CCCc1nnc(NC(=S)Nc2ccccc2)s1	5	1	-5	-5	.	.
SMILES	HTR5A inv ctr	OPRM1-OPRD1 ag	MOR-DOR inv ag	HTR5A ag	MOR-DOR inv conf	HTR5A inv ctr2
CCOC(=O)[C@H]1[C@H]2COc3ccccc3[C@@H]2N2C(=O)CN(CC3CCCO3)C(=O)[C@@]12C (some centres not stated)	-13	-1	7	-4	.	.
Cc1ccc(C)c(S(=O)(=O)N=Nc2c(O)[nH]c3ccccc23)c1	23	-8	46*	-8	19	9
Cc1ccc(NCN2C(=O)C(=O)c3ccccc32)nc1	-13	-14	70*	-5	59*	17
COc1ccc(S(=O)(=O)N=Nc2c(O)[nH]c3ccccc23)cc1	21	-9	45*	0	-63	4
CCC(OCC(O)CN1CCCCC1)c1ccccc1 (configuration not stated)	9	-2	12	-2	.	.
CCOC(=O)c1c(NC(=O)CSc2ncn[nH]2)sc(C(C)=O)c1C	-13	-4	21	5	.	.
O=C(CN1C(=O)NC(Cc2ccccc2)C1=O)Nc1ccc(F)c(Cl)c1 (configuration not stated)	-24	-3	14	10	.	.
Cc1ccc2nc(C3CCCCC3)[nH]c2c1	1	-3	13	1	.	.
Cc1cc(NC(=O)c2cc(-c3ccncc3)nc3c(C)cccc23)no1	8	1	-3	-4	.	.
C/C(=N\NS(=O)(=O)c1ccc(Br)cc1)c1ccc2c(c1)OCO2	1	1	-3	7	.	.
CC(=O)c1cccc2c(O)c(C3=Nc4ccccc4C3=O)[nH]c12	14	-7	36*	2	-428	-11
Nc1nonc1-n1nnc(C(=O)N/N=C/c2ccc(OCc3ccccc3)cc2)c1COc1ccc(F)cc1	13	1	-5	1	.	.
Cc1[nH][nH]c(=O)c1C(c1c(C)[nH][nH]c1=O)c1cn(Cc2ccc(F)cc2)c2ccccc12	15	-8	43*	1	2	-3
Cc1cccc(N(C(=O)C(F)(F)F)C(C(=O)NC2CCCCC2)c2cccs2)c1 (configuration not stated)	9	9	-52	8	.	.
COc1ccc(NC(=O)CN(C)C(=O)c2cccc(S(=O)(=O)N3CCN(c4ccc(F)cc4)CC3)c2)cc1	3	-2	7	-1	.	.
Cc1ccc2[nH]c(O)c(N=Nc3ccccc3C)c2c1	1	-5	32*	3	4	4
Fc1ccc(C2c3cccn3CCN2C(=S)Nc2cccc(F)c2)cc1 (configuration not stated)	-4	2	-9	2	.	.
COCCN(C(=O)CSc1nnc(-c2ccccc2F)n1N)c1c(N)n(Cc2ccccc2)c(=O)[nH]c1=O	-21	-7	29*	8	-28	5
Cc1cc(C(=O)N/N=C/c2cc(Br)cc([N+](=O)[O-])c2O)c2ccccc2n1	11	-4	22*	-3	-1	7
Cc1cccc(NC(=S)NNc2ncc(C(F)(F)F)cc2Cl)c1	49	-9	45*	-2	33*	22
CCN(CC)C(=O)CN1C(=O)C(=O)c2ccccc21	3	-8	38*	-1	14	8
Clc1ccc(-c2nnc(-c3ccccc3)o2)cn1	-21	-1	3	6	.	.
Cc1cccc(OCCN2C(=O)C(=O)c3cc(C)ccc32)c1	20	-6	30*	6	-6	-16
Cc1ccc(N/N=C/c2c(O)cc(C)oc2=O)cc1	2	-9	46*	-1	44*	-6
O=C1Nc2ccc(F)cc2C12Nc1ccccc1-c1nnc(SCc3ccccc3Cl)nc1O2 (configuration not stated)	14	-14	78*	-2	56*	7
COc1ccc(-c2nn(-c3ccccc3C)cc2CNCCc2cnc[nH]2)cc1F	10	9	-42	-3	.	.
Cc1ccc(NC(=O)CCCSc2nc3ccccc3[nH]2)cc1	1	-2	11	0	.	.
